From PubChem
Most compounds without a hit are left out; they make up all but 12% or so of the library.
Shiga toxin inh – A qHTS for Small Molecule Inhibitors of Shiga Toxin. Vero cells, Shiga toxin protein synthesis inhibition reporter. inhibition, % at 38.7 µM. hit rate 9.2% among 290,000. AID 2315, 2010; in the data active = inhibition mostly above about 28%, no sharp cut-off; inactive = mostly below about 43%; note: 0% is about no effect
NS1 inh – qHTS Assay for Inhibitors of Influenza NS1 Protein Function; Potency, µM (titrated, usually from 46.1 µM), for the others: at the highest dose activity, positive = more growth; hit rate 0.4% among 270,000; AID 2326, 2010; note: potency is the fitted concentration of half-maximal effect; actives are rising curves; nearly all actives have a fitted effect of over 50% in size
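A cell-based growth assay was used: compounds that relieve NS1-induced slow growth of budding yeast raise OD600. Assay medium was yeast nitrogen base with ammonium sulphate and -URA supplement, pH 6.0, with 2% galactose.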
Cycloheximide cs – Cycloheximide Counterscreen for Small Molecule Inhibitors of Shiga Toxin. max response, %. hit rate 12% among 300,000. AID 2314, 2010. cell reporter, cycloheximide protein synthesis inhibition counterscreen; in the data active = max response mostly above about 13%, no sharp cut-off; inactive = mostly below about 14%; note: read at 38.3 µM for the half of the compounds with a filed dose; 0% is about no effect
SARS PLpro yeast – qHTS of Yeast-based Assay for SARS-CoV PLP. S. cerevisiae expressing SARS-CoV PLpro, growth rescue. Potency, µM (top dose mostly 32.9 µM), for inactives: at the top dose activity, positive = growth rescue, hits mostly activators. hit rate 0.19% among 330,000; note: potency is the fitted concentration of half-maximal effect; 0% is about no effect; nearly all actives have a fitted effect of over 55% in size
An asterisk follows results filed as active; ! = not confirmed by another sample. Unless noted, calls come from the whole dose curve.

Screening Cc1ccc(C(=O)N2CCCN(c3nc4cc5c(cc4cc3C#N)OCO5)CC2)cc1 returned Shiga toxin inh -21.4, NS1 inh -13.0%, Cycloheximide cs -1.2 and SARS PLpro yeast -8.3%.
`CC1(c2ccccc2)NC(=O)N(CC(=O)Nc2ccc(N3CCOCC3)cc2)C1=O` (centres undefined) gave SARS PLpro yeast -0.7%.
For CSc1nc(Cl)cc(Nc2ccc(O)cc2)n1 the results were Shiga toxin inh 63.4, Cycloheximide cs 42.4* and SARS PLpro yeast -1.8%.
Screening CC1(C)CC(=O)c2cc(OCC(=O)N3CCCCCC3)ccc2O1 returned Shiga toxin inh 80.0*, NS1 inh -4.2%, Cycloheximide cs 56.8* and SARS PLpro yeast 9.7%.
S=C(Nc1ccccn1)c1ccccn1 was read as Shiga toxin inh 71.1*!, NS1 inh -14.1%, Cycloheximide cs 42.3* and SARS PLpro yeast -2.8%.
`COc1cc(/C=N/Nc2nc3ccccc3[nH]2)cc(Br)c1OCC(=O)N(C)C` gave Shiga toxin inh 138.8*, NS1 inh -15.8%, Cycloheximide cs 37.1* and SARS PLpro yeast -5.2%.
Cc1ccc2c(c1)=C(c1sc(N(C)c3ccc(O)cc3)nc1O)C(=O)N=2 was read as Shiga toxin inh 6.1, NS1 inh 0.2%, Cycloheximide cs 3.5 and SARS PLpro yeast -0.9%.
For CC(=O)N1CCN(C(=O)CCNS(=O)(=O)c2ccc(Br)cc2)CC1 the results were SARS PLpro yeast 2.5%.
`CCSc1nnc(NC(=O)c2c(C)noc2C)s1` gave Shiga toxin inh 17.7, NS1 inh -46.7%, Cycloheximide cs 16.4* and SARS PLpro yeast 1.6%.
CCCCCNc1nc(-c2ccccc2)cs1 was read as Shiga toxin inh 80.1*, NS1 inh -10.9%, Cycloheximide cs 41.6* and SARS PLpro yeast 7.1%.
Screening CC(=O)N1CC(=O)N=C1SCC(=O)Nc1nc(-c2ccccc2)c(-c2ccccc2)s1 returned Shiga toxin inh 19.5, NS1 inh 2.2%, Cycloheximide cs 6.7 and SARS PLpro yeast inconclusive.
`c1ccc(CCNc2nc(-c3ccncc3)cs2)cc1` gave Shiga toxin inh 51.9, Cycloheximide cs 29.0* and SARS PLpro yeast -4.5%.
`COCCn1c(SCC(=O)Nc2sccc2C(N)=O)nc2cc(Cl)ccc2c1=O` gave Shiga toxin inh -13.7, NS1 inh 24.0%, Cycloheximide cs -4.2 and SARS PLpro yeast -1.1%.
O=[N+]([O-])c1ccc2oc(C3CCCCC3)nc2c1 was read as Shiga toxin inh 76.2*, NS1 inh 4.3%, Cycloheximide cs 28.7* and SARS PLpro yeast -0.5%.
`COc1cc(/C=N\Nc2nc(-c3ccc(C)cc3)c(NC(C)=O)s2)ccc1O` gave Shiga toxin inh 50.7, NS1 inh 7.8%, Cycloheximide cs 18.6* and SARS PLpro yeast -0.1%.
`CC(=O)N(/N=C1\Sc2ccccc2C1=O)c1cccc(C)c1` gave Shiga toxin inh 141.6*, NS1 inh -11.1%, Cycloheximide cs 58.2* and SARS PLpro yeast -7.7%.
O=C(NC1CCCCC1)C1CCN(C(=O)NCc2ccccc2)CC1 was read as Shiga toxin inh 8.8, NS1 inh -3.8%, Cycloheximide cs -1.6 and SARS PLpro yeast -11.9%.
For O=C(Nc1ccc2c(c1)CCCN2C(=O)c1cccs1)c1ccccc1 the results were Shiga toxin inh 36.3*, NS1 inh -11.8%, Cycloheximide cs 35.9* and SARS PLpro yeast -33.3%.
Screening COc1cc(OC)c(NC(=O)Cc2cccs2)cc1Cl returned Shiga toxin inh -13.0, NS1 inh -36.6%, Cycloheximide cs 1.6 and SARS PLpro yeast -7.6%.
`COc1ccc(N(C)C(=O)c2cc3c(s2)-c2ccccc2S(=O)(=O)C3)cc1` gave Shiga toxin inh 2.8, NS1 inh -5.4%, Cycloheximide cs 8.0 and SARS PLpro yeast -0.4%.
Screening COc1cccc(/C=N/Nc2nc(Nc3ccccc3)nc(-n3nc(C)cc3C)n2)c1O returned Shiga toxin inh 31.3*, NS1 inh 5.8%, Cycloheximide cs 43.7* and SARS PLpro yeast 13.0%.
Screening N/N=C1/c2ccccc2N[C@H]1OC(=O)Nc1ccccc1 returned NS1 inh -5.9%.
CCCc1nnc(NC(=O)CCC(=O)N2CCN(Cc3ccc(OC)c(F)c3)CC2)s1 was read as Shiga toxin inh 21.9, NS1 inh 16.3%, Cycloheximide cs -1.8 and SARS PLpro yeast -10.6%.
For CCCCOC(=O)Nc1nc2ccccc2s1 the results were Shiga toxin inh 69.4*, NS1 inh 0.0%, Cycloheximide cs 25.8* and SARS PLpro yeast -1.0%.
COc1ccc(C2=NN(C(N)=S)C(c3ccco3)C2)cc1 (centres undefined) was read as Shiga toxin inh 27.4, Cycloheximide cs 19.8* and SARS PLpro yeast inconclusive.
`CCOC(=O)c1c(NC(=O)CSc2cccc[n+]2[O-])sc(C(=O)Nc2ccccc2)c1C` gave Shiga toxin inh 72.4*, Cycloheximide cs 27.1* and SARS PLpro yeast -0.6%.
Screening O=C(NCc1csc(-c2cccs2)n1)c1ccsc1 returned Shiga toxin inh 55.5*, NS1 inh -34.7%, Cycloheximide cs 22.3* and SARS PLpro yeast -1.3%.
Screening Cc1ccc(S(=O)(=O)N2CCOCC2)cc1C(=O)OC(C)C(=O)c1ccccc1 (centres undefined) returned SARS PLpro yeast -4.3%.
`O=C(CCn1nnc(-c2cccs2)n1)NCc1ccccc1Cl` gave Shiga toxin inh -10.3, NS1 inh -6.9%, Cycloheximide cs -3.6 and SARS PLpro yeast 3.8%.
Screening Cn1c(=O)n(C)c2cc(N3CCOCC3)c(NC(=O)c3ccc(F)cc3)cc21 returned Shiga toxin inh 2.1, NS1 inh 2.1%, Cycloheximide cs -2.4 and SARS PLpro yeast -1.3%.
For COCCCN=C(c1ccco1)n1c(=S)nc(-c2ccco2)n(CCCOC)c1=S the results were Shiga toxin inh 62.0*, NS1 inh -32.1%, Cycloheximide cs 27.7* and SARS PLpro yeast -24.5%.
C/C(=N\NC(=O)c1ccc2ccccc2c1)c1cccs1 was read as Shiga toxin inh 94.4*, NS1 inh -1.3%, Cycloheximide cs 44.6* and SARS PLpro yeast -2.3%.
For O=C(CCc1nc2ccccc2c(=O)[nH]1)Nc1nnc(SCc2ccc(F)cc2)s1 the results were SARS PLpro yeast -4.1%.
Screening O=C(NC1=NCCS1)C1CCN(S(=O)(=O)c2ccccc2C(F)(F)F)CC1 returned SARS PLpro yeast -1.4%.
Screening CC(=O)c1sc2nc(-c3cccs3)ccc2c1N returned Shiga toxin inh 100.8*, NS1 inh -5.7%, Cycloheximide cs 45.9* and SARS PLpro yeast 5.3%.
For Cc1ccc2oc(C(=O)NC3CCS(=O)(=O)C3)c(C)c2c1 (centres undefined) the results were Shiga toxin inh 35.0*, NS1 inh 8.1%, Cycloheximide cs 29.9* and SARS PLpro yeast -2.2%.
For Cc1ccc2c(nc3s/c(=C/c4cccs4)c(=O)n32)c1C the results were Shiga toxin inh 64.8, NS1 inh 14.0%, Cycloheximide cs 30.1* and SARS PLpro yeast 8.8%.
